Assay outcomes from PubChem BioAssay.
D2 PAM-1 – Beta-Arrestin HTS for Positive Allosteric Modulators of the Human D2 Dopamine Receptor: Potentiators; D(2) dopamine receptor (Homo sapiens), P14416; DiscoveRx D2 beta-arrestin cells, luminescence, 90 min; 100% = 57 uM dopamine signal; potentiation, % (test concentration not listed); 360,000 tested, 0.23% active; AID 624464, 2012; in the data active means potentiation above about 50%; inconclusive means mostly about 30% to 49%
Target sequence (P14416 whole entry, looked up): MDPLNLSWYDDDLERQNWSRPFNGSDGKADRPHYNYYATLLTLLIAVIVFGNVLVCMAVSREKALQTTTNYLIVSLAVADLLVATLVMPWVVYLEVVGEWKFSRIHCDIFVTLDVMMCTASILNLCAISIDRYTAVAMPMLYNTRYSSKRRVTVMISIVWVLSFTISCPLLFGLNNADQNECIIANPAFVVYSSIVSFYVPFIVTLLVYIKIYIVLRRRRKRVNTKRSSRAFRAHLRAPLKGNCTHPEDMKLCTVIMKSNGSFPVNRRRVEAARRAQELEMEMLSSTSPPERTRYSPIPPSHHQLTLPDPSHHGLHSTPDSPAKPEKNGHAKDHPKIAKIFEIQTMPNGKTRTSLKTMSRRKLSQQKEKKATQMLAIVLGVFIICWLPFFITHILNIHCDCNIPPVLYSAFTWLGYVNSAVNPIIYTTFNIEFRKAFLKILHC
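PathHunter beta-arrestin assay in DiscoveRx D2 cells. Compounds were added with an EC20 of dopamine (50 nM final) for 90 min at 37 deg C. Luminescence was read 1 h after detection reagent, with 57 uM dopamine as the EC100 control.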
D2 ag-1 – Beta-Arrestin HTS for Positive Allosteric Modulators of the Human D2 Dopamine Receptor: Agonists; activation, % (concentration not given with the values); DiscoveRx PathHunter D2 beta-arrestin, luminescence, 90 min; 100% = 57 uM dopamine signal; D(2) dopamine receptor (Homo sapiens), P14416; 360,000 tested, 0.084% active; in the data active means activation above about 40%; inconclusive means between about 15% and that limit
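Agonist mode: compounds alone added to overnight-plated D2 PathHunter cells for 90 min at 37 C, with 57 uM final dopamine (EC100) defining full response. Beta-arrestin recruitment detected by chemiluminescent reagent, read after 1 h at ambient temperature.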
D2 PAM-2 – HTS Assay for Positive Allosteric Modulators of the Human D2 Dopamine Receptor: Primary Screen for Potentiators | AID 485347, 2010 | D(2) dopamine receptor (Homo sapiens), P14416 | potentiation, % at 10 µM | 340,000 tested, 0.34% active | HEK293 T-REx D2, calcium flux, EC20 dopamine potentiation;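 active means potentiation over 3 SD above the plate norm, cut at about 30% in these data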
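Using a no-wash calcium dye in inducible, force-coupled HEK293 Trex cells expressing D2, we tracked fluorescence each second for 180 s after compound, then for 180 s after EC20 dopamine to detect augmented signalling.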
D2 antagonist – HTS Assay for Allosteric Antagonists of the Human D2 Dopamine Receptor: Primary Screen for Antagonists; D(2) dopamine receptor (Homo sapiens), P14416; HEK293 TREx D2 cells, calcium flux, dopamine EC80; inhibition, % at 10 µM; 340,000 tested, 2% active; in the data active means inhibition above about 30%; inactive means below that, where a call was filed
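Cells plated overnight at 30 C with tetracycline; no-wash calcium dye, 30–90 min RT; 10 s baseline; compound pinned; 180 s read; EC80 dopamine added; another 180 s read.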
D2 ag-2 – HTS Assay for Allosteric Agonists of the Human D2 Dopamine Receptor: Primary Screen for Agonists; D(2) dopamine receptor (Homo sapiens), P14416; HEK293 T-REx D2 cells, calcium flux agonist mode; activation, % at 2 µM; 340,000 tested, 0.53% active; AID 485358, 2010;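 active means activation over 3 SD above normal in the single-dose calcium agonist read, cut at about 30% in these data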
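Tetracycline-induced HEK293 Trex cells with D2 receptor force-coupled to calcium signaling, plated overnight at 30 C and loaded with no-wash calcium dye. Calcium flux read kinetically for 180 s after compound addition; responses flag agonists.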
A number is an active result. This is a sample that favours compounds with a hit; in the whole collection about 2.4% have one here.

COc1ccccc1-c1nnc(SCCOc2ccccc2C)o1 was read as D2 PAM-2 inactive and D2 ag-2 inactive.
`Cc1ccc(-c2ccc(CCC(=O)O)n2NC(N)=S)cc1` gave D2 PAM-1 inactive, D2 ag-1 inactive, D2 PAM-2 inactive, D2 antagonist inactive and D2 ag-2 inactive.
Screening O=C(O)CCC(=O)NNC(=O)CCC(=O)Nc1ccccc1 returned D2 PAM-1 inactive, D2 ag-1 inactive, D2 PAM-2 inactive, D2 antagonist 40 and D2 ag-2 inactive.
Screening COc1ccc(N=C2S/C(=C\c3ccco3)C(=O)N2CC(C)C)cc1 returned D2 PAM-1 inactive, D2 ag-1 inactive, D2 PAM-2 inactive, D2 antagonist 36 and D2 ag-2 inactive.
Screening Cc1ccc(C(=O)CCNc2ccccc2)o1 returned D2 PAM-1 inactive, D2 ag-1 inactive, D2 PAM-2 inactive, D2 antagonist 33 and D2 ag-2 inactive.
Cc1c(C)n(C(=O)CN2CCN(c3ccccc3)CC2)c2ccccc12 was read as D2 PAM-1 inactive, D2 ag-1 inactive, D2 PAM-2 inactive, D2 antagonist inactive and D2 ag-2 inactive.
Screening COc1ccc(CCNC(=O)CCn2c(=O)c3ccccc3n(Cc3ccccc3F)c2=O)cc1OC returned D2 PAM-2 inactive and D2 ag-2 inactive.
Screening COc1ccc(C(CNC(=O)COc2ccccc2C)N2CCCCC2)cc1 (configuration not stated) returned D2 PAM-1 inactive, D2 ag-1 inactive, D2 PAM-2 inactive, D2 antagonist inactive and D2 ag-2 inactive.
`CC1CCCN(S(=O)(=O)c2ccc(C(=O)Nc3nnc(-c4ccccn4)o3)cc2)C1` (configuration not stated) gave D2 PAM-1 inactive, D2 ag-1 inactive, D2 PAM-2 inactive, D2 antagonist 34.6 and D2 ag-2 inactive.
`Cn1c(=O)oc2cc(S(=O)(=O)NCCN3CCCCCC3)ccc21` gave D2 PAM-1 inactive, D2 ag-1 inactive, D2 PAM-2 inactive, D2 antagonist inactive and D2 ag-2 inactive.
`CCCN1CCN(CCCNC(=O)c2cc3c(=O)[nH]c4ccc(C)cc4c3s2)CC1` gave D2 PAM-1 inactive, D2 ag-1 inactive, D2 PAM-2 inactive, D2 antagonist 43 and D2 ag-2 inactive.
O=C(c1ccc2nc(N3CCCCC3)sc2c1)N1CCN(Cc2ccc3c(c2)OCO3)CC1 was read as D2 PAM-1 inactive, D2 ag-1 inactive, D2 PAM-2 inactive, D2 antagonist inactive and D2 ag-2 49.0.
`COc1ccc(N2CCC(CNC(=O)Nc3cccc(OC)c3)C2)cc1` (configuration not stated) gave D2 PAM-1 inactive, D2 ag-1 inactive, D2 PAM-2 inactive, D2 antagonist 57 and D2 ag-2 inactive.
`Cc1ccc(S(=O)(=O)N(C)C)cc1NC(=O)C1CCCC1` gave D2 PAM-1 inactive, D2 ag-1 inactive, D2 PAM-2 inactive, D2 antagonist inactive and D2 ag-2 inactive.
`CC1CCc2nc(NC(=O)CN3CCN(c4ccccc4)CC3)sc2C1` (configuration not stated) gave D2 PAM-1 inactive, D2 ag-1 inactive, D2 PAM-2 inactive, D2 antagonist inactive and D2 ag-2 inactive.
`CCOc1ccc(C(=O)c2cn(CC(=O)Nc3cc(OC)cc(OC)c3)c3ccc(F)cc3c2=O)cc1` gave D2 PAM-2 inactive and D2 ag-2 inactive.
Screening Cc1ccc(C2CC2/C(=N/O)c2ccc(F)cc2)cc1 (configuration not stated) returned D2 PAM-1 inactive, D2 ag-1 inactive, D2 PAM-2 inactive, D2 antagonist 33.6 and D2 ag-2 inactive.
For COc1cccc(C(C(=O)NC2CCCCC2)N(Cc2ccco2)C(=O)c2ccccn2)c1 (configuration not stated) the results were D2 PAM-1 inactive, D2 ag-1 inactive, D2 PAM-2 inactive, D2 antagonist 34 and D2 ag-2 inactive.
Cc1ccc(-c2ccc(CCC(=O)O)n2C(C)C)cc1 was read as D2 PAM-1 inactive, D2 ag-1 inactive, D2 PAM-2 inactive, D2 antagonist 32.6 and D2 ag-2 inactive.
For Oc1ccc(CN2CCc3ccccc3C2)c2cccnc12 the results were D2 PAM-1 inactive, D2 ag-1 inactive, D2 PAM-2 inactive, D2 antagonist 65.2 and D2 ag-2 inactive.
CCOC(=O)c1sc(NC(NC(=O)c2ccco2)(C(=O)OC)C(F)(F)F)nc1C (configuration not stated) was read as D2 PAM-1 inactive, D2 ag-1 inactive, D2 PAM-2 inactive, D2 antagonist 34 and D2 ag-2 inactive.
For Cc1ccc(C(=O)O/N=C(\N)c2ccc(Br)cc2)cc1C the results were D2 PAM-1 inconclusive, D2 ag-1 inactive, D2 PAM-2 inactive, D2 antagonist inactive and D2 ag-2 inactive.
OCC[C@H]1C[C@@H](O)[C@H](O)[C@@]2(CCc3ccccc3CO2)O1 was read as D2 PAM-1 inactive and D2 ag-1 inactive.
COc1ccccc1N1CCN(C(=O)c2ccoc2C)CC1 was read as D2 PAM-1 inactive, D2 ag-1 inactive, D2 PAM-2 inactive, D2 antagonist 35 and D2 ag-2 inactive.
CCCCn1c(-c2ccc(OC(F)F)cc2)nc2c1c(=O)[nH]c(=O)n2CC(C)C was read as D2 PAM-1 inactive, D2 ag-1 inactive, D2 PAM-2 33, D2 antagonist inactive and D2 ag-2 inactive.
COc1cccc(N2CCN(C3OC(=O)c4ccccc43)CC2)c1 (configuration not stated) was read as D2 PAM-1 inactive, D2 ag-1 inactive, D2 PAM-2 inactive, D2 antagonist 30 and D2 ag-2 inactive.
Screening Cc1cccc(-n2c(=O)c3c(n4cnnc24)-c2ccccc2CC32CCCCC2)c1 returned D2 PAM-1 inactive, D2 ag-1 inactive, D2 PAM-2 41, D2 antagonist 31 and D2 ag-2 inactive.
Screening O=C(c1ccc(NS(=O)(=O)c2ccc(F)cc2)cc1)N1CCC1 returned D2 PAM-1 inactive, D2 ag-1 inactive, D2 PAM-2 inactive, D2 antagonist 42 and D2 ag-2 inactive.
COCC(=O)N(Cc1cc2ccc(C)c(C)c2n2nnnc12)C1CCCC1 was read as D2 PAM-1 inactive, D2 ag-1 inactive, D2 PAM-2 37, D2 antagonist inactive and D2 ag-2 inactive.
COc1ccc(-c2cn3nc(N4CCC(C(=O)Nc5cc(Cl)ccc5OC)CC4)sc3n2)cc1 was read as D2 PAM-2 inactive and D2 ag-2 inactive.
`O=C(Nc1ccc(Cl)cc1)NC1CCCCC1Cc1ccco1` (configuration not stated) gave D2 PAM-1 inactive, D2 ag-1 inactive, D2 PAM-2 inactive, D2 antagonist inactive and D2 ag-2 inactive.
Screening CSc1ccc(CN2CCC(CO)(CCOc3ccccc3)CC2)cc1 returned D2 PAM-1 inactive, D2 ag-1 inactive, D2 PAM-2 inactive, D2 antagonist 50.5 and D2 ag-2 inactive.
O=C(O)c1ccc(N/N=C/C2=C(N3CCOCC3)C(=C\c3ccccc3)/CC2)cc1 was read as D2 PAM-1 51, D2 ag-1 inactive, D2 PAM-2 inactive, D2 antagonist inactive and D2 ag-2 inactive.
